SMN2 splice enh = increases expression of the SMN2 splice variant; HEK293 SMN2-luciferase splicing reporter, luminescence, 30-36 h; Potency, µM (titrated, usually from 46.1 µM), for inactives: top-dose activity change, positive = activation, hits mostly activators; 2.8% of 210,000 active; note: % of control where 0% means no effect; nearly all actives have a fitted effect of over 55% in size
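HEK293 cells carry an SMN2 minigene-luciferase reporter in which exon 7 inclusion puts luciferase in frame. Cells were seeded at 2000 cells/well, attached for 10-12 hours, then exposed to compounds for 30-36 hours at 37C before ONE-Glo luminescence.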
ELG1 genotox = genotoxicity induction in ELG1-luciferase HEK293T cells; HEK293T ELG1-luciferase reporter, luminescence, 16 h; Potency, µM (doses to about 46 µM), for inactives: top-dose activity change, positive = activation, most hits filed as activators; 1.3% of 330,000 active; AID 504466; note: % of control where 0% means no effect; nearly all actives have a fitted effect of over 60% in size
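DMSO vehicle served as control against compound-treated ELG1-luciferase HEK293T cells; exposure lasted 16 hr at 37 °C and 5% CO2, followed by ONE-Glo luminescence detection after 30 min.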
NPC1 promoter act = activators of NPC1 promoter | Huh7 NPC1 promoter luciferase reporter, 24 h | 2.4% of 320,000 active | Potency, µM (top dose mostly 9.22 µM), without a hit: top-dose activation, actives largely listed as activators; note: % of control where 0% means no effect; nearly all actives have a fitted effect of over 60% in size
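Huh7 cells stably carrying NPC1 promoter–luciferase, plated in Opti-MEM with 10% FBS for 2 h, were exposed to compound in DMSO for 24 h at 37 °C; luciferase reagent was added for 10 min and luminescence read.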
ELG1 repair inh = blocks ELG1-dependent DNA repair in HEK293T cells. Potency, µM (highest dose often 46.1 µM), without a hit: at the top dose activity change, negative = inhibition, most hits filed as inhibitors. 2.3% of 330,000 active. AID 504467. HEK293T ELG1-luciferase reporter, luminescence, 16 h; DNA damage induced by 5-fluorouridine; note: % is set by controls: 0 for no effect and ±100 for the full control effect; nearly all actives have a fitted effect of over 55% in size
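In this reporter screen, reduction of luminescence relative to DMSO vehicle indicated activity. Compounds and 5-fluorouridine were added together to 2,000 cells per well, incubated for 16 hr at 37 °C, then developed with ONE-Glo.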
Rab9 promoter act = activators of Rab9 promoter. 2.8% of 320,000 active. Huh7 Rab9 promoter-luciferase reporter, luminescence, 24 h. Potency, µM (doses to about 9.22 µM), without a hit: top-dose activation, negative = inhibition, actives largely listed as activators; note: % of control where 0% means no effect; nearly all actives have a fitted effect of over 60% in size
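Luciferase signal after 10 min detection reagent at ambient indicates Rab9 promoter upregulation; stably transfected Huh7 cells were treated 24 h with compound in DMSO at 37 °C, 5% CO2.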
FLuc counter = firefly luciferase modulation, counter-screen for miR-21 project. 6.9% of 360,000 active. AID 588342. purified FLuc, Km substrates, luminescence inhibition. Potency, µM (doses to about 57.5 µM), inactives show at the highest dose activity change, negative = inhibition, usual class: inhibitors;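 note: plate controls were vehicle for no effect and reference inhibitor for full effect; nearly all actives have a fitted effect of over 55% in size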
Target sequence (P08659 whole entry, looked up): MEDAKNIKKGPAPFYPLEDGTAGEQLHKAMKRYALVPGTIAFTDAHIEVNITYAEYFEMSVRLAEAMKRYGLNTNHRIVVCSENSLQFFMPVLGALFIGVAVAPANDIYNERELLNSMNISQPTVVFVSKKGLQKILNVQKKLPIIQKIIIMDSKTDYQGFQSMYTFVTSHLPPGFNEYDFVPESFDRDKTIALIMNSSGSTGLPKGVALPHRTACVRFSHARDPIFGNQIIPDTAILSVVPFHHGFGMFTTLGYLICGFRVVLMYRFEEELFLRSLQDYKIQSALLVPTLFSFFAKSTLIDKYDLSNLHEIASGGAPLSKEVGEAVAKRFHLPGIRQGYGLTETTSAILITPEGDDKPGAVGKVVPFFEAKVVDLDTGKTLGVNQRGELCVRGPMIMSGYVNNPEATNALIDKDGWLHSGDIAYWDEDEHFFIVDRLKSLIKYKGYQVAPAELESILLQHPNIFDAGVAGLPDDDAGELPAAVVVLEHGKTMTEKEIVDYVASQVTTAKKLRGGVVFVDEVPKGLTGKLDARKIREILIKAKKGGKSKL
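Purified P. pyralis luciferase, 10 nM final, with Km-level 10 uM D-luciferin and 10 uM ATP in 50 mM Tris acetate pH 7.5, 10 mM Mg acetate, 0.01% Tween-20, 0.05% BSA; 6-point qHTS titration about 60 µM downward; luminescence read.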
Starred values were filed as active, the others as inactive; ? = inconclusive; / = not tested or not shown; [ ] = remark or other dose. Rows were chosen to be rich in hits. Some 9.2% of all compounds tested hit in one or more screens of this group. Calls come from the whole dose curve; as a rule, active = well fitted curve in the direction sought with a large enough effect; inconclusive = small, poorly fitted or top-dose-only effect, or another doubt; inactive = no such curve, though single readings can be large; an effect the other way counts as inactive or inconclusive. Potency is the fitted concentration of half-maximal effect.

SMILES | SMN2 splice enh | ELG1 genotox | NPC1 promoter act | ELG1 repair inh | Rab9 promoter act | FLuc counter
CCN(CC)S(=O)(=O)c1cccc(C(=O)N/N=C/c2c(C)nn(-c3ccccc3)c2Cl)c1 | -20% | 8% | 3% | 16% | -1% | 3%
CCOc1ccc(NC(=S)N2CCCC2)cc1 | / | 26% | -3% | 25% | 1% | -1%
O=C(Nc1ccc(F)cc1)c1cc(-c2ccccc2)no1 | -8% | -2% | -3% | 5% | -4% | 2%
c1ccc(-c2nc3c4ccccc4ccn3c2CN2CCOCC2)cc1 | / | ? | -3% | ? | 12% | 4.8µM*
Cc1cc(C(=O)Cn2nnc3ccccc3c2=O)c(C)n1Cc1cccs1 | 0% | 2.6µM* | 0.35µM* | ? | 0.45µM* | 0.6µM*
CCCN(C(=O)COC(=O)CSc1ccc([N+](=O)[O-])cc1)C1CCS(=O)(=O)C1 (stereo unspecified) | / | 1% | -3% | 21% | -5% | -1%
O=C(O)c1ccc(NC(=O)C2CC=CCC2C(=O)O)cc1 (stereo unspecified) | 7% | 1% | -2% | -1% | -1% | 2%
COc1cccc2sc(Nc3nc(-c4ccccn4)cs3)nc12 | / | 9% | 21% | ? | ? | 12µM*
Cc1ccc(C2=C/C(=C/c3cccs3)C(=O)O2)cc1 | -16%[1.84 µM] | 4% | 2% | 25% | 0% | 0.38µM*
C#CCOc1nc(Nc2cccc([N+](=O)[O-])c2)nc(OCC#C)n1 | / | -5% | 0% | 18µM* | -11% | -14%
COc1cccc(Nc2nc(-c3ccc(O)cc3)cs2)c1 | 1% | ? | ? | 26% | 10% | 15µM*
Cc1c(C(=O)O)cccc1-c1ccc(/C=C2\SC(=O)NC2=O)o1 | / | -4% | 15% | -5% | 19% | 5.4µM*
O=C(N/N=C/c1ccccc1)c1sccc1OCc1ccc(F)cc1 | -17% | 2% | -2% | -16% | 0% | 19µM*
CC(C)(C)c1ccc(OCC(=O)NNC(=S)NC(=O)c2ccco2)c(Br)c1 | / | 1% | -4% | -10% | 3% | 9.5µM*
O=C(CSc1nncc(=O)[nH]1)Nc1cccc([N+](=O)[O-])c1 | / | -14% | -2% | -13% | 4% | -8%
CC1Cn2c(C(=O)NCc3cccc(Br)c3)cc3cccc(c32)S1 (stereo unspecified) | / | / | / | / | / | 6%
Cc1c(C(c2ccccc2)c2c(C)n(C)n(-c3ccccc3)c2=O)c(=O)n(-c2ccccc2)n1C | / | -1% | 1% | 8% | -3% | 0%
Cc1ccc(NC(=O)CCC(=O)N/N=C/c2ccc(O)cc2O)cc1 | / | 5% | -6% | 18µM* | -8% | -3%
COc1ccc(N=c2oc3cc(O)ccc3cc2C(=O)NCC2CCCO2)cc1 (stereo unspecified) | -19% | 2% | 1% | ? | -4% | -1%
COc1ccccc1NC(=O)NC1CCCCCCC1 | / | -3% | -2% | ? | 2% | 13µM*
CCOc1ccc(NC(=O)C2CC(=O)N(c3ccc(C(C)C)cc3)C2)cc1 (stereo unspecified) | 3% | / | / | / | / | -2%
Cc1cc(-c2ccc(Br)cc2)n[nH]1 | ? | ? | ? | ? | ? | 19µM*
O=C1CC(c2cccc(Br)c2)C2=C(COC2=O)N1 (stereo unspecified) | 15% | 1% | -1% | 11% | -1% | 2%
CC(C)(C)N(Cc1ccccc1)C(=O)COC(=O)c1ccc(N2CCCC2=O)cc1 | / | -1% | / | ? | / | /
COc1ccc(-c2coc3cc(OC4OC(CO)C(O)C(O)C4O)cc(O)c3c2=O)cc1 (stereo unspecified) | / | ? | 2.8µM* | ? | 2.8µM* | ?
SMILES | SMN2 splice enh | ELG1 genotox | NPC1 promoter act | ELG1 repair inh | Rab9 promoter act | FLuc counter
CCn1cc(C(=O)NCCc2ccc(Cl)cc2)c(=O)c2cc(S(=O)(=O)N(C)C3CCCCC3)ccc21 | -4% | / | / | / | / | -2%
CN(CC(=O)Nc1cccc(F)c1)CC(=O)N(C)c1c(N)n(Cc2ccccc2)c(=O)[nH]c1=O | / | 2% | / | 16% | / | /
COc1ccc(OC)c(S(=O)(=O)Nc2ccc(Oc3ccccc3)cc2)c1 | / | -8% | -1% | -6% | -9% | -1%
CCCCNc1nc(Oc2ccc(OCCC)nn2)nc(N(C)C)n1 | -1% | / | / | / | / | 4%
O=C(Nc1nc(-c2cccs2)cs1)C1=COCCO1 | 13µM* | ? | ? | ? | ? | 12µM*
CCn1nc(-c2ccccc2)c(-c2ccccc2)c(C(=O)Nc2ccccc2C(N)=O)c1=O | 2% | / | / | / | / | -14%
Cc1ccc(CNC(=O)C2CCCN(S(=O)(=O)c3cccc4nsnc34)C2)cc1 (stereo unspecified) | 9% | / | / | / | / | 0%
O=C(Nc1nc(-c2ccc(Cl)cc2)cs1)C1CCCO1 (stereo unspecified) | 25% | ? | 27% | ? | ? | 15µM*
COc1cccc(CN(C)C(=O)c2cc(COc3ccc4ncccc4c3)on2)c1 | / | -12% | -27% | ? | -56% | -14%
CCCn1c2ccccc2c2cnn(CC(=O)NCCc3ccc(OCC)cc3)c(=O)c21 | / | / | / | / | / | -19%
O=C(O)C1C2C=CC(C2)C1C(=O)Nc1ccc(Cl)c(Cl)c1 (stereo unspecified) | / | -4% | -1% | 9% | 5% | -2%
O=C(Nc1ccc(N2CCN(c3ccc(F)cc3)CC2)c(C(=O)O)c1)c1cccs1 | / | / | / | / | / | -2%
COc1ccc(S(=O)(=O)N2CCC(CN3C(=O)c4cccc5cccc(c45)C3=O)CC2)cc1 | -9%[1.84 µM] | 2% | -1% | 10µM* | -1% | 1%
O=C(CSc1nnc(-c2ccncc2)n1Cc1ccco1)N1c2ccccc2Sc2ccc(Cl)cc21 | -46% | -5% | -13% | 23µM* | -5% | 2%
Cc1nnc(C)n1/N=C/c1ccc2c(c1)OCCO2 | 14% | ? | 0% | ? | 0% | 2%
C/C(=N/NC(=O)c1ccc(Br)o1)c1cccs1 | / | 9.2µM* | 2.5µM* | ? | 4µM* | 17µM*
CC(C)c1ccc(C2c3[nH]c4ccccc4c3C[C@H]3C(=O)N(c4ccccc4C(=O)N4CCC[C@@H]4C(=O)O)C(=O)N23)cc1 (stereo partly specified) | / | 5% | 0% | 2% | -2% | 4%
Cn1/c(=N/N=C/c2ccc(N3CCOCC3)cc2)sc2ccccc21 | 26% | 13% | ? | ? | 30% | 3µM*
COc1ccccc1C(C)NCC(=O)Nc1ccccc1C(F)(F)F (stereo unspecified) | 4.5µM* | -5% | -1% | 4% | 6% | -9%
Cc1ccc2oc(-c3cc(NC(=O)Cc4ccccc4)ccc3Cl)nc2c1 | 6% | / | / | / | / | -15%
O=C(CCl)N1CCN(S(=O)(=O)c2ccc3c(c2)OCCCO3)CC1 | / | 6% | -5% | 18µM* | -33% | 3%
COc1cccc(Cn2c(=O)c(-c3cccc(F)c3)nc3cncnc32)c1 | -33% | / | / | / | / | /
